Source: PubChem BioAssay AID504845 (National Center for Advancing Translational Sciences (NCATS), 2011)
“And” between values parts separate entries of the source, which are not always exact repeats. Identical values can stand only once. In all, about 390,000 compounds went through this assay and about 150 (0.038%) were called active. Inconclusive results (about 3%) are left out. Calls follow the shape of the dose curve; as a rule, active = well fitted inhibition curve with a large enough effect; inconclusive = small, poorly fitted or top-dose-only effect; inactive = no such curve, though single readings can be large or run the other way. Only a selection was taken, and actives are over-represented in it overall. The source holds several records for some structures; these can differ, active in one and inactive in another.

The compounds below were run against Regulator of G-protein signaling 4 (Homo sapiens) (UniProt P49798) (assay: Inhibitors of Regulator of G Protein Signaling (RGS) 4: qHTS). Conditions: Transcreener GDP fluorescence polarization, RGS4-accelerated GTP hydrolysis; series mostly up to 114 µM; activity change, negative = inhibition: at the top concentration.
Sequence of Regulator of G-protein signaling 4 (Homo sapiens) (P49798 whole entry, looked up): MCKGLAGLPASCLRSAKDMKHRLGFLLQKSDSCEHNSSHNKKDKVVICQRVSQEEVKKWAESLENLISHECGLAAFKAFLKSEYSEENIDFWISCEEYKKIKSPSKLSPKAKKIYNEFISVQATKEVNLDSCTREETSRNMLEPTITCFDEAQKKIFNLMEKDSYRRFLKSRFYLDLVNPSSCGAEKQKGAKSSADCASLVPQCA
Summary of the method: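 MLSMR compounds (23 nl, pin-transferred) preincubated 10 min at room temperature with a 500nM (2x) first reagent, then RGS4 at 900nM (2x) plus Transcreener GDP mix added; fluorescence polarization (620/688 nm) read before and after 90 min at 30 °C.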
% is scaled to controls: 0 for no effect and ±100 for the full control effect; potency is read from the fitted curve at half-maximal effect.
Also: nearly all actives have a fitted effect of over 75% in size.

Activity change, negative = inhibition, inactive:
CCNS(=O)(=O)c1ccc(NC(=O)CSc2nc(-c3ccco3)cc(C(F)(F)F)n2)cc1 1.04%, COc1ccc(Cc2nc3ccc(C(=O)NCc4ccccc4C)cc3o2)cc1 1.01%, COc1ccc(Cl)cc1NC(=O)C(C)Sc1nc2c(c(=O)[nH]1)CCCC2 (stereo unspecified) 30.7%, COc1ccc2ncc3c(-c4ccc(C)c(C)c4)nn(CC(=O)NC4CCCC4)c3c2c1 26.8%, Cc1ccccc1C(=O)N(Cc1ccc(N(C)C)cc1)CC1CCCO1 (stereo unspecified) 8.38%, COc1ccc(CNC(=O)Cn2nnc(-c3ccccc3F)n2)cc1 -28.6%, Cc1cccc(C(=O)NCCc2nc3ccccc3n2Cc2ccccc2Cl)c1 -14.7%, Cc1cc(OC(C)C(=O)Nc2sc3c(c2C(N)=O)CCCC3)ccc1Cl (stereo unspecified) -10.8%, Cc1ccc(-c2onc(C)c2C)cc1S(=O)(=O)Nc1ccccn1 -2.85%, C=Cc1ccc(Cn2c(C(=O)O)c(CNC3CCCC3)c3ccc(C)cc32)cc1 8.65%, CC(C)c1ccc2oc(-c3cc(NC(=O)c4cccs4)ccc3Cl)nc2c1 -15%, Cc1ccc2nc(/C(C#N)=C/c3ccc(-c4ccc(C(=O)OC(C)C)cc4)o3)[nH]c2c1 2.62%, O=C1C2C(c3ccccc3)CC=CC2C(c2ccoc2)N1Cc1ccccc1 (stereo unspecified) -10.6%, COc1ccc(C2CC(O)(c3ccccc3)Oc3cc(C)cc(C)c32)cc1 (stereo unspecified) -13.5%, CCC(=O)Nc1cccc(C(=O)OCc2cc(=O)n3nc(CC)sc3n2)c1 -4.68%, CC(C)[C@H]1CC[C@@H](C)C[C@H]1O -127% [at 56.9 µM], Cc1nc(SCC(=O)N2CCN(c3ccccc3)CC2)[nH]c(=O)c1C 19.3%, CCC(=O)N1CCc2cc(Br)cc(S(=O)(=O)CCC(=O)NCCc3ccc(OC)c(OC)c3)c21 -31.3%, Cc1cc(C)cc(NC(=O)c2cnc3sc(N4CCCC4)nn3c2=O)c1 -12.1%, O=S(=O)(NCC(c1ccccc1)N1CCc2ccccc21)c1ccccc1 (stereo unspecified) -21.4%, Cc1cccc(-n2c(SCC(N)=O)nc3c(oc4ccccc43)c2=O)c1 -0.746%, CC(C)S(=O)(=O)c1oc(-c2ccc(F)cc2)nc1S(=O)(=O)c1ccc(F)cc1 -17.3%, C#CCOc1ccc(C2CC(=O)Nc3c2c(C)nn3-c2nc(C)cc(C)n2)cc1 (stereo unspecified) -13.7%, COc1ccc(OC)c(-n2nnc3c(sc4nc(C)c(Br)c(C)c43)c2=O)c1 15.3%, COC(=O)c1cccc(Cn2nnc3sc4c(c3c2=O)CCC(C(C)(C)C)C4)c1 (stereo unspecified) -10.7%, COc1ccc(CCn2c3c(c(=O)[nH]c2=S)CN(C(C)C)CN3)cc1OC -5.94%, CCOC(=O)c1c(C)[nH]c(CCC(=O)NCCCN2CCN(c3cccc(Cl)c3)CC2)c1C -21.8%, COc1ccccc1CNC(=O)Cn1nc(C)c2nn(-c3ccc(Cl)cc3)c(C)c2c1=O 18.3%, COc1ccc(C)cc1NC(=O)CCc1c(C)nn(-c2ccc(N3CCOCC3)nn2)c1C -16%, COc1ccc(CC(=O)NCCc2sc3nc(-c4ccc(OC)cc4)nn3c2C)cc1 23.7%, C=CC1(C)CC(=O)C2(O)C(C)(O1)C(OC(C)=O)C(O)C1C(C)(C)CCC(O)C12C (stereo unspecified) -6.89% [at 56.9 µM], CC(=O)c1cccc(NC(=O)CSc2nc3c(c(=O)[nH]2)CCC3)c1 16.8%, Nc1ncnc2c1ncn2C1CC(O)C(CO)O1 (stereo unspecified) -180% [at 56.9 µM], COCCNS(=O)(=O)c1cc(-c2nn3c(C)nnc3c3ccccc23)ccc1C -16.3%, COc1cc(OC)cc(C(=O)Nc2c(C(=O)Nc3ccc(F)cc3)oc3ccccc23)c1 8%, CCOC(=O)c1cccc(NC(=O)C(Cc2ccccc2)NS(=O)(=O)c2cccc3nsnc23)c1 (stereo unspecified) -4.55%, Cn1c(C(=O)N2CCC(C(=O)N3CCN(c4ccccc4)CC3)CC2)cc2sccc21 8.86%, O=S(=O)(Nc1cccc2cccnc12)c1cccc2cccnc12 9.93%, COc1ccc(-c2c(C)c3ccc(O)c(CN4CCCC4)c3oc2=O)cc1OC -3.02%, Cc1ccc(F)cc1S(=O)(=O)N1CCC(c2nc3ccccc3s2)CC1 -18.9%, CSc1ccc(CCNC(=O)c2cc(C)nc3c2c(C)nn3-c2cccc(F)c2)cc1 -41%, CCN(C(=O)Cn1c(=O)nc(-c2ccccc2)c2cc(Cl)ccc21)c1cccc(C)c1 -11.5%, Cc1cccc(-c2cc(=O)c3cc(C)ccc3o2)c1 -644% [at 56.9 µM, above what the read-out allows, likely interference], CC1CC2C3CCC4=CC(=O)C=C[C@]4(C)[C@@]3(F)[C@@H](O)C[C@]2(C)[C@@]1(O)C(=O)CO (stereo partly specified) 13.2% [at 56.9 µM], O=C(c1ccc(F)cc1)C1CCN(CCCCc2ccccc2)CC1 80.5% [at 56.9 µM], CSc1ccccc1N1CCN(CCCCCC(=O)NC2CCCc3ccccc32)CC1 (stereo unspecified) 17.9% [at 56.9 µM], O=S(=O)(c1ccc2nc(N3CCN(c4cccc(Cl)c4)CC3)ccc2c1)N1CCCCC1 -18.5%, Cc1ccc(C)c(N2CCN(C(=O)Cn3nc(C)c4sc5ccccc5c4c3=O)CC2)c1 -5.5%, CCCN1CCN(CCCNC(=O)c2ccc3nc(Cc4ccccc4)oc3c2)CC1 18.4%, Cc1cc2oc(C(=O)N(Cc3ccc(Cl)cc3)Cc3ccco3)c(C)c2cc1Cl 30%, Cc1cc(OCC(=O)Nc2ncn[nH]2)c(C)c(C)c1Br -27.4%, CCN(CC)CCNC(=O)c1cc2c(=O)oc3ccc(C)cc3c2s1 -2.06%, O=C(Nc1c(C(=O)N2CCN(c3ccc(F)cc3)CC2)oc2ccccc12)c1ccco1 12.6%, Cc1cccc(NC(=O)CSc2ncc(-c3ccccc3)[nH]2)c1C 12.9%, CN1C(=O)c2[nH]nc(-c3ccc(F)cc3)c2C1c1ccccn1 (stereo unspecified) 0.713%, Cc1ccc(CCNC(=O)C2CCN(c3nnc(-n4cccc4CNc4ccc(C)cc4)s3)CC2)cc1 29.4%, CCOc1ccccc1NC(=O)Cn1c(=O)n(-c2cccc(C)c2)c(=O)c2c1c1cc(OC)ccc1n2C 6.5%, Cc1ccccc1CSc1nc2c([nH]c3ccccc32)c(=O)n1C 4.27%, O=C(Nc1ccc2c(c1)OCO2)c1cc(-c2cccc(Cl)c2)on1 5%, CCOc1ccccc1CNC(=O)Nc1cn(CC(C)C)c(=O)c2ccccc12 5.51%, CCCCCCn1nnc2sc(-c3ccccc3)cc2c1=O -27.4%, O=C(CSCc1cnn(-c2ccccc2)c1-n1cccc1)NCc1ccccc1Br -25%, CCc1cc2c(cc3c(=O)n(CC(=O)NCc4cccc(Cl)c4)nc(CC)n32)s1 19.3%, Cc1ccc(Cl)cc1N1CCN(S(=O)(=O)c2cc3[nH]c(=O)c(=O)[nH]c3cc2C)CC1 -20%, Cc1ccc(-n2ncc(C(=O)N(C)Cc3ccccc3)c2-n2cccc2)cc1 12.5%, CC1CCCCN1S(=O)(=O)c1ccc(F)c(C(=O)Nc2ccccc2C(F)(F)F)c1 (stereo unspecified) 4.05%, O=S(=O)(c1cccc(C(F)(F)F)c1)N1CCN(c2nc(-c3cccs3)nc3ccccc23)CC1 -10.2%, Cc1c(CCNC(=O)c2ccc(C(F)(F)F)cc2)sc2nc(-c3ccc(F)cc3)nn12 -4.84%, Cc1ccc(N(C)C(=O)C2CCN(S(=O)(=O)c3ccc4c(c3)CCCN4C(=O)C3CCC3)CC2)cc1 -18.2%, CCOc1ccc(NC(=O)CC2C(=O)N(c3cccc(OC)c3)C(=O)N2C2CCCCC2)cc1 (stereo unspecified) 33.4%, CCCSc1ncc(Cl)c(C(=O)Nc2sc3c(c2C(=O)NCCOC)CCCC3)n1 20.4%, Cc1ccc(-n2c3nc(=O)[nH]c(=O)c-3cc3c(Cl)cccc32)cc1 -2.68%, COc1cc(OC)cc(C(=O)Nc2ccc3nc(Nc4cccc(C(F)(F)F)c4)cc(C)c3c2)c1 -2.35%, COc1ccc(CNC(=O)c2cc3c(=O)[nH]c4ccccc4c3s2)cc1 -9.46%, O=C(NCCc1ccccc1)c1ccc2c(c1)N(Cc1ccc(F)cc1)C(=O)c1ccccc1S2(=O)=O -0.894%, COc1ccc(C2Nc3ccc(NC(=O)COC(C)=O)cc3C(=O)N2Cc2ccccc2)cc1COc1ccc(NC(C)=O)cc1 (stereo unspecified) 0.54%, COc1cccc(CNCCSc2nnnn2C)c1OCc1ccccc1Cl -5.25%, Cc1ccc(-c2cn3c(n2)sc2cc(C(=O)NCCCc4ccccc4)ccc23)cc1 17.8%, CSc1nc(Nc2ccc(F)cc2)cc(-c2ccccc2)n1 5.75%, O=C1CC(c2ccccc2)CC2=C1C(c1ccco1)n1nc(C(F)(F)F)nc1N2 (stereo unspecified) 12.1%, NC(=O)CSc1nc2c(oc3ccccc32)c(=O)n1Cc1ccccc1 -46.5%, Oc1ccc(Cl)cc1C1C=C(c2ccc3c(c2)OCO3)NC(c2ccc(F)c(Br)c2)N1 (stereo unspecified) -52.5%, CCS(=O)(=O)N(C)[C@@H]1c2cc(C#N)ccc2OC(C)(C)[C@H]1O -117% [at 56.9 µM], O=C(Nc1cc(C(F)(F)F)ccc1Cl)c1ccc2c(c1)CCN2S(=O)(=O)c1ccccc1 0.535%, COc1cccc(N=C2SC(C(=O)Nc3cccc(Cl)c3)CC(=O)N2C)c1 (stereo unspecified) 13.4%, O=C1C[C@@H](c2ccc3ccccc3c2)N1S(=O)(=O)c1ccccc1[N+](=O)[O-] 3.68%, COC(=O)c1cc2occc2n1Cc1nc(-c2ccc(C)cc2)oc1C 12.1%, COc1cccc(CNC(=O)c2ccc3c(c2)N(Cc2ccc(C(F)(F)F)cc2)C(=O)c2ccccc2S3)c1OC 20.4%, CC(C)CC(NS(=O)(=O)c1ccc2c(c1)oc(=O)n2C)C(=O)NCc1ccccc1Cl (stereo unspecified) 9.93%

Potency, inactive:
CCc1cc2c(cc3c(=O)n(CC(=O)N4CCN(c5cc(Cl)ccc5C)CC4)nc(CC)n32)s1

Potency, inactive and 23.8 µM (active):
CC[C@@H]1Cc2cc(O)ccc2C2=C1c1ccc(O)cc1C[C@H]2CC
